# The entries come from a sample that favours hits as a whole.
# Dicer inh: inhibitors of Dicer pre-microRNA processing, primary screen, biochemical, cat-ELCCA, chemiluminescence; Endoribonuclease Dicer (Homo sapiens), Q9UPY3; cat-ELCCA pre-miR-21 Dicer processing; stronger effect = higher value; z-score at 25 µM; 47,000 tested, 6% active; AID 1347074, 2019; in the data active means z-score above about 3, passing the limit was not always enough;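 further: plate controls were vehicle for no effect and no enzyme for full effect; higher signal means more uncleaved substrate so more Dicer inhibition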
# Active calls of the source: *.
SMILES,Dicer inh
COc1ccc(Cl)cc1NS(=O)(=O)N(C)C,0.4
CC1CCN(C2=CC(=O)OC23CCCCC3)CC1,-0.14
CC(C)c1ccc(S(=O)(=O)N(C(=O)c2cccnc2)c2ccc3oc(=O)sc3c2)cc1,2.73
CC(NC(=O)c1nn2c(c1Cl)NC(c1ccccc1)CC2C(F)(F)F)c1ccccc1 (configuration not stated),-0.69
Cc1cc(O)cc(=O)n1Cc1ccc2c(c1)OCO2,-1.29
CN(Cc1ccccc1)C(=O)Nc1ccccc1,3.71*
Cc1cc(C)c(S(=O)(=O)N(C(=O)c2ccncc2)c2ccc3oc(=O)sc3c2)cc1C,4.98*
COc1ccc(-c2nc(C#N)c(N3CCCCC3)o2)cc1,-0.28
Cc1cc(NCCC(C)C)n2ncnc2n1,-0.71
Cn1cc(C2CC(=O)N(c3ccc(O)cc3)C2=O)c2ccccc21 (configuration not stated),1.95
C/C(=N\Nc1nc(-c2ccccc2)cs1)c1ccc(C)nc1,-0.19
O=C(CCc1ccccc1)NNc1cc(Cl)ccc1Cl,0.08
Cc1cc(S(=O)(=O)Nc2cccnc2)c(C)cc1Cl,-0.28
O=C(c1nn2c(c1Cl)NC(c1ccc(F)cc1)CC2C(F)(F)F)N1CCCCC1 (configuration not stated),8.8
CCOc1ccc(C2C3=C(CC(C)(C)CC3=O)Nc3nc(C)nn32)cc1 (configuration not stated),0.87
CSc1cc(=O)c2ccccc2s1,1
CC(C)C(N)C(O)(c1ccccc1)c1ccccc1 (configuration not stated),3.85*
CCOC(=O)c1sc2nc[nH]c(=O)c2c1C,4.15*
Cc1nn(-c2ccccc2)nc1C(=O)N1CCC(O)(c2ccc(Cl)cc2)CC1,1.57
CCOc1ccccc1-c1nc(-c2ccc(-c3cccc(OC)c3)nc2OC)no1,0.28
CCOC(=O)c1nc(-c2ccccc2)sc1-c1ccn[nH]1,-0.47
CCCC(=O)NNc1ncc(C(=O)OCC)c(C(F)(F)F)n1,2.68
O=C1CCCC/C1=C\Nc1ccccc1,4.28*
CN(NC1OC(=O)c2ccccc21)c1ccccc1[N+](=O)[O-] (configuration not stated),3.21*
N#Cc1nc(COc2cccc(Cl)c2)oc1NCc1ccco1,1.23
SMILES,Dicer inh
NC(=O)c1c(Nc2ccccc2)sc(C(=O)c2ccccc2)c1N,-0.59
FC(F)(F)c1ccc(C2=NCCO2)cc1,4.75*
CCCCCC(=O)Nc1nc2c(s1)CCc1ccccc1-2,-2.02
Cc1ccc(CC2CC(=O)N(c3ccc(C(=O)O)cc3)C2=O)cc1 (configuration not stated),2.34
CC1(C)C/C(=N\NC(N)=O)c2ccc(OCc3ccccc3)cc2O1,1.06
CC(C)COC(=O)C(C)Oc1ccc2c(=O)c(Oc3ccccc3Cl)coc2c1 (configuration not stated),0.24
O=c1[nH]c2ccccc2c(O)c1C=Nc1ccccc1,1.72
Cn1cnnc1SCC(=O)Nc1nc2ccccc2s1,2.82
CNC(=O)NC(=O)CSc1nnc(-c2ccccc2)o1,-0.63
CC1(C)CC(=O)C2=C(C1)Nc1ncnn1C2c1cccc(O)c1 (configuration not stated),-0.16
COc1ccc(C2C3=C(CC(c4ccccc4)CC3=O)Nc3nc4ccccc4n32)cc1 (configuration not stated),2.28
CC1CC(C)(C)N(C(=O)Nc2cccc(Cl)c2)c2ccccc21 (configuration not stated),6.64*
COc1ccccc1OCCn1cc(C(=O)O)c2ccccc21,-0.73
O=C(CSc1nc2ccccc2s1)N1CCc2c([nH]c3ccccc23)C1C(F)(F)F (configuration not stated),-1.79
CCn1c2ccccc2c2cc(CN3CCC(N4CCN(CCO)CC4)CC3)ccc21,1.52
CCOC(=O)NC(=O)/C(C#N)=N/Nc1ccccc1,-0.78
CCC1CCCCN1Cc1c(C)[nH]c2ccc(Br)cc2c1=O (configuration not stated),1.05
O=C1NC(c2cc(Br)cs2)Nc2ccccc21 (configuration not stated),-0.25
CC(=O)Oc1ccc2nc(-c3ccccc3F)oc(=O)c2c1,-0.23
COc1ccccc1C1NC(=O)C(=O)/C1=C(\O)c1ccc(Br)cc1 (configuration not stated),1.3
C=CCN1C(=O)C(O)(CC(=O)c2ccc3c(c2)CCCC3)c2ccccc21 (configuration not stated),1.27
COc1ccc(C2C3=C(CC(c4ccco4)CC3=O)Nc3nc4ccccc4n32)cc1 (configuration not stated),3.13*
S=C1NN=C(c2ccccc2)CS1,-6.88
CCOC(=O)NC(Nc1ccccc1C(F)(F)F)(C(=O)OCC)C(F)(F)F (configuration not stated),-0.62
CCOC(=O)CSc1nnc(-c2ccc(C)cc2)o1,2.81
SMILES,Dicer inh
Cc1ccc2c(c1)C(=O)OC1(O)C3C4C=CC(C4)C3C(=O)N21 (configuration not stated),1.9
CC(C)(C)c1cc(NC(=O)Nc2ccc(Cl)cc2Cl)no1,-1.16
CCOC(=O)c1c(NCc2cc(OC)ccc2O)sc2c1CCC2,4.08*
C#CCOC(=O)NC(=O)c1c(-c2ccc(Cl)cc2)nn(C)c1SC,-1.95
CC1(C)SC(C(=O)O)N[C@H]1C(=O)O (some centres not stated),3.1*
CCSCCOC(=O)C1=C(C)NC2=C(C(=O)CC(c3ccc(OC)cc3)C2)C1c1ccc(F)cc1 (configuration not stated),1.7
O=S(=O)(Nc1ccc2c(c1)OCO2)c1ccc(Cl)cc1,-0.39
Cc1[nH]n(C)c(=O)c1N=Nc1c(Cl)cc(C(F)(F)F)cc1Cl,-2.5
CCOC(=O)c1nnn(-c2nonc2N)c1-c1ccccc1Cl,1.27
O=C(O)CNC(=O)c1ccc(Br)cc1,0.52
CCOC(=O)C1=C(C)NC2=C(C(=O)CC(C)(C)C2)C1c1cccc(Oc2ccccc2)c1 (configuration not stated),0.97
Cc1ccc(NC(=S)N2CCc3ccccc3C2)c(C)c1,-0.1
c1ccc(C2Oc3ccccc3C3CC(c4cccnc4)=NN32)cc1 (configuration not stated),0.1
O=S(=O)(c1cc(Br)c(Br)s1)N1CCCC1,3.14*
C=C1COC(=O)N1c1ccccc1[N+](=O)[O-],1.61
N/C(=N\NC(=S)Nc1ccccc1C(F)(F)F)c1ccccn1,4.28*
COc1ccc(OC)c(S(=O)(=O)N(C(=O)C(C)C)c2ccc3oc(=O)sc3c2)c1,-0.44
COCCCNC(=S)N/N=C/c1ccc(O)cc1O,-2.73
CCCCN(c1nc(C)cc(OC)n1)S(=O)(=O)c1ccc(C)cc1,0.7
COc1ccc(-c2nc(-n3c(C)c4c(C)nnc(C)c4c3C)sc2C)cc1,1.65
CN1C(=O)c2cccc3c(S(=O)(=O)Nc4ccc(C(=O)O)c(O)c4)ccc1c23,-1.71
O=C(Nc1cc(C(F)(F)F)cc(C(F)(F)F)c1)Nc1cc2ccccc2s1,3.03*
CC1CCc2c(sc(NC(=O)c3ccco3)c2C(=O)O)C1 (configuration not stated),1.51

# From PubChem BioAssay
